Over roughly 59,000 sequences, the read-out has its median near -0.00055; the lowest 2% begin near -2. The full list was thinned out, with the lowest values kept by preference.

This test can be described thus: Identification of proteins required for the processing of the EWS-FLI1 nascent transcript.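 Note: robust z of luciferase light less the median z of siRNAs with the same seed.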 Conditions: TC32 Ewing sarcoma NR0B1-luc vs CMV-luc (EWS-FLI1 target promoter against control promoter), 48 h; screened at 20 nM (by protocol). Here is the method: Ewing sarcoma (ES) cells depend on the EWS-FLI1 fusion transcription factor for cell survival. Using an assay of EWS-FLI1 activity and genome-wide siRNA screening we have identified proteins required for the processing of the EWS-FLI1 nascent transcript. Parallel genome-wide siRNA-mediated RNAi screens were conducted in Ewing sarcoma TC32 cell lines expressing a luciferase (luc) reporter protein driven by either the promoter of the EWS-FLI1 target gene NR0B1 (TC32-NR0B1-luc) or the CMV promoter (TC32-CMV-luc). Luciferase activity was assessed 48 hours post siRNA-transfection.
Twenty microl of serum-free media containing Lipofectamine RNAiMax (0.05 microl) was added to wells containing siRNA (0.8 pmol). Lipid and siRNA were allowed to complex for 45 min at ambient temperature before addition of 600 cells in RPMI-1640, 20% FBS to yield final transfection mixtures containing 20 nM siRNA in RPMI-1640, 10% FBS. Luciferase expression was measured using OneGlo (Promega, Madison, WI). The genome-wide screening campaign was conducted using Ambion's human genome library version 4.1 (Ambion, Austin TX). This library targets approximately 21000 human genes, three siRNAs per gene. Each siRNA is arrayed in an individual well of a 384-well plate. Parallel transfections were conducted in TC32-NR0B1-luc and TC32-CMV-luc cell lines and luciferase expression (OneGlo, Promega) was assayed 48 h later on a PerkinElmer Envision 2104 Multilabel plate reader (PerkinElmer, Waltham, MA). Qiagen's AllStars Negative control was incorporated on all screening plates for normalization (16 wells per plate). Qiagen, Germantown, MDsiGL4 was incorporated as a positive transfection control (16 wells per plate) on all plates. […] The raw luciferase data for the NR0B1- and CMV-luc screens were normalized and z-score-MAD transformed using standard methods (Chung et al., 2008). The miRNA-like seed sequence of every siRNA was determined and the median z-score for all siRNA sequences with the same seed sequence was calculated. This z-score was subtracted from the z-score associated with each siRNA with that seed sequence to generate a seed-adjusted z-score value (Z) that was used when the results for the three siRNAs corresponding to each gene were compared (Marine et al., 2012)
Regarding UCCAGUUGCACUUCUGUCC against CGREF1, the seed-corrected z-score is -3.65.
The result for UCUAGGACAGCUCUUAUCC against EDEM3 reads 0.599; that for GCUUGCACGACUCACAGAC against DEFB105A, 1.34; that for UCUACUUUUCACAAUGACC against GCLM, -0.666.
For UACUAACUUUUCGAUGUCC against MX2 the value was 0.257; for UAGGUGAAGAUCUUGUUUC against COMMD10, -0.785; for UGAAGAGUAAGCUCAAACC against ASIC5, -3.53.
Take UUCACUCUCAAACUGGUCC against CNOT3: the seed-corrected z-score is -0.499.
For UUCAUGUCGAUAACUGUGG against KCNJ15 the value was -0.324; for UUGAGUUCCAAGAGGACCC against TPBG, 0.978.
For UCUGGUGUACAAGUAGUCC against FICD the value was 0.433; for AUAGGGUUUUACAUGAGGC against MYLK, -0.272.
Take UUGGUUGGAACUACUUACG against STARD9: the seed-corrected z-score is -3.22.
As for AUAUUGUUUAGCUCCACGG against MASP1, the seed-corrected z-score is 0.285.
Consider AAACGAUCCAUAUAGUCCG against MIER3, for which the seed-corrected z-score worked out at 0.02.
The result for UUUAUUAUGAUCUUCCGAG against PIP reads 0.162.
UUUGAUACAGUAUCUACAG against DVL1 displayed a seed-corrected z-score of 0.326.
For UAAGGCCCAAAUUUGUCUC against HSF4 the value was -0.0642; for UAGUCAACGUUGGACACGG against PRR22, 0.319.
For UAUGAGGUAAAGUGGGAAG against LCE2A the value was -2.17; for UUAGGGAUGACGUGGGUGC against GRIN1, -2.06; for UCUUAUCCAAGGGACCAGC against MED1, -0.541.
The result for UACUAGAUGUGGUGCAUCC against RPS6KA3 reads 0.496; that for UAUGGGUCUACCGUCACAC against MIOS, -1.14.
With AUCGGUCACAAAUUGUGGG against ABCE1, the seed-corrected z-score was -2.31.
UAAGGGUCCUUCCAUGGCC against PVRIG had a seed-corrected z-score of 0.201.
In the case of AUUGAGUAUCACGUCAUCC against TTLL4, the seed-corrected z-score is -2.43.
The result for UAAGGUUCGGAUAUGGGUA against C9orf24 reads -0.108; that for UUCGACUUGGUUGCAAUGG against PPBP, 0.68; that for AAAACGACUCUUCAUACUG against CLRN2, -1.29.
With UAUGGUAAUAGUCCUCCAG against FNDC9, the seed-corrected z-score was -0.0743.
The result for UUUCCGAUAGAUUGACUGC against SMPX reads 0.0624; that for UCUCUAACUUCGACCCUCU against C19orf68, 0.527; that for AGAGGUUGUACAUUCUUCG against SESN2, -2.47.
For UUGGGUCCGACAGUGAAGA against FAAP20 the value was 0.502; for UGUAUCCUAAGGUAUCGGC against VWA8, -0.221; for UCGCGGAUCAGAAAGGUGC against SOCS3, -1.04.
The result for AAUGUGGUGAAUACCUCGC against TXLNA reads 0.621; that for UCUGUUCGAUCAUCCGUGC against ACP6, -0.281; that for UGCUUUGCAAUGAUCUCUC against HNRNPM, -2.32.
With UUUCGUGUUGCCGUAUUUC against GEMIN5, the seed-corrected z-score was 0.131.
The result for UUUGGUAACCUCUAGGUGC against RUFY2 reads 0.0818; that for UUUGAUGAAGGGUACGUGG against KIF11, -2.31.
Turning to UGGUCUGCAAAGGUAAUGC against PLRG1, the seed-corrected z-score came to 0.251.
Regarding UUUUUCUGAACUCUCGUCU against C1orf174, the seed-corrected z-score was -1.93.
For AGUGAUGACAUUGAUAUCG against SYDE1 the value was 1.21; for UCUGGUUCAGCAUGAGCUG against SYT8, -2.2.
As to UGAUGUAAAAUCAAAGGUU against KRT6C, the seed-corrected z-score was determined as 0.491.
For UUCCUUCUCGUCGUCGUAG against SERPINH1 the value was -0.218; for UCAAGGAUAAGAGAGAUUG against RORC, 0.034; for UAAUCCUGACUUUCAAUUG against PAGE3, -0.446.
For UUAGCUGCGUCAGAUAUCG against RPS6KA2 the value was -2.67; for UUCUCCGUUUCUGUUAUGC against SYCP2L, 0.199.
The result for UAUUCCCUAAUAAAGCAGG against ZMYM5 reads 0.289.
AACGGAACCUGUGAGAUCC against LARS2 yielded a seed-corrected z-score of -0.262.
The result for UUCGAGACGAUUUCCAGUG against CMIP reads -2.27; that for UGUUAGCUCAGUCACGUAG against GBP7, 0.141; that for UAUGAUUAAGAAUGAAACC against OR6C1, 0.426.
For AUAGGAGAUCGCAUCGCCC against CACFD1 the value was -0.00387.
For UGAAAGCGCAGAUCUGUCU against HIST1H3G the value was -0.148.
UCAGAGAUCAAAGAGAAGU against TUBB4A came in with a seed-corrected z-score of 0.356.
The result for AUCGUCAUAUCUACCAUUG against USP34 reads -1.15; that for UGAGGAGCGACAAUCUUCC against TFAP2C, -0.276; that for UUUCUUCCCAGGUGUCUUG against PTHLH, -2.12.
For ACUGAGCUCAUUCUUGUCC against HSF1 the value was -0.661; for UGAAGGUUUGGAGCAAACU against RPL15P17, 0.127; for UCAAUCAUCCGUGAGUUGC against WBSCR22, 0.315.
The result for UCUGUGAGCAGUUUCCACU against SOX21 reads -2.74.
On to UGAAAUUCCCGUAGAGUUC against CA11, for which the seed-corrected z-score amounted to -0.176.
For UCCGCAGUUCCUUAAGUGG against LOC401589 the value was 0.0579; for AAAGUCACGUUUUCCGCGC against RGS14, 0.981.
For UCUGGUACAUUCGAUAGCG against PTGFRN the value was 0.714; for UAACGAAUAAUUUCUGCUC against HPGDS, -0.285.
The result for UCCUGCUUUAUAACUAGCC against ZNF621 reads -4.33; that for AUAGGUUUGUGAUCCAACC against AAED1, 0.186.
UACCAGAUGUCUUUUGUGC against IL33 showed a seed-corrected z-score of 0.0107.
The result for AGCAUUGUAAGUGACGUGC against KCNN2 reads -2.24; that for UCUGAUUCCGCUUCUGAGC against SIGLEC10, 0.63; that for UGAGAUAUGCGACAGAUGG against ACOX2, -0.67.
For AAAUGAACAGGUUUGGAAC against GRPR the value was 0.695.
Consider UCGCUUGCAAAUAAUCUGC against ULK2, for which the seed-corrected z-score is -0.141.
The result for UAAUUGACCUGUACGCUCG against GATM reads 0.156.
The result for UUCGUUUCGUCUCUUCUAG against ESCO1 reads 1.44; that for UGCUGUUCAAGCGAAUGCC against DRG1, 0.745; that for UAUUCGUACUCAAACGUGC against SFPQ, -2.1.
The result for AACACUUACGCAGUUCUUG against MTCP1 reads 0.193; that for UUUUUCUUCACAGGUGUUU against HIST1H1D, -0.582.
Consider UAAGCUUUUAUUGUGAAUG against GRP, for which the seed-corrected z-score was -2.97.
For UUCUCAUCACUUGUAGCCU against ANKRD36C the value was 0.48; for UGUUUAGUAGCAGAUCUCC against PSMD6, -2.83.
For GUUGGUAACAGGGUCAUUU against RXRG the value was -0.41; for UUGCGAACAAUAGGGUUAG against PZP, -0.222.
The result for UAAAUGUACCGUUUAAACC against LOC647481 reads 0.567; that for UCCGGAAUGUCGAUGCCCU against DUX5, -0.471; that for ACUGUUAUUCUUACGCUGG against CUL3, -0.643.
As to AAUUUGACCUCAUCCAUUU against FAM47C, the seed-corrected z-score is -0.798.
As for UGGUGUAACUUCAACAUCG against ATP13A4, the seed-corrected z-score was -2.09.
The result for UAUUCGUCAGCUCAAACUC against IQCH reads -1.02; that for UAGGGUGAGAAUAGACAGG against PEX11B, 0.764.
The result for UUCAGUUGUGAUAAGUUGC against TLR6 reads -0.0452; that for UUUCGAUCUCUGUUAAGCC against C2orf40, 0.448; that for UUGAAGACCACGUACAUGG against SLC35D3, -0.373.
For UAAGCGUAUCUGGAAUUAC against UGCG the value was 0.00222; for UUCUUGACGUGCUUCAUUC against SCO1, -0.488; for UUACGGAUCAUGUGGUCUU against SCNN1B, 0.029.
In the case of UGACUUCACAUGGACUACG against IDH3B, the seed-corrected z-score was -2.07.
The result for AUCAUUCACAGGGAGGUCC against OAZ2 reads 1.3.
For UUUGCAUCCCUCGCACUUG against MT3 the value was 0.331; for UUGAAUUCAUUGCAUGUCC against CTSZ, 0.0627; for UAGCGGGUCUCAUCAAAGC against HGFAC, 1.53.
The result for UUAGGUGCGCGGCUAACUG against COL9A3 reads -2.65; that for UCAAUGCAAAGGAACACUC against ARFGAP3, -0.0755; that for AUGUGGGUAAAAACUUGCU against NGRN, -2.09.
UUCUUUAUUCCUUGAGCUG against OR10A4: the seed-corrected z-score was -3.24.
For UACUUGACGAUGUUGCGCG against ADGRL1 the value was -0.114.
UUCAUAUACAGCACAAUAC against CD58 displayed a seed-corrected z-score of 1.5.
As for UUGGAGGACAGGUCCAAGU against TSKU, the seed-corrected z-score is 0.336.
The result for UUCCAUGUAAAACAAUUUC against PDE4D reads 0.777.
For UUAUCUGUGACAUAAGUUG against ALG13 the value was -2.26; for UAGGGUACAUCGUAGGGAG against MYO15A, -0.369.
Consider GGAUUUGCAGCGCAAAGCC against LYPD1, for which the seed-corrected z-score was -0.365.
The result for UCUGGAUUAACGGUGGUCU against NOVA1 reads -3.04.
Take UAAGACUCAAAGUUCCCAG against LOC642502: the seed-corrected z-score was -0.393.
For AGAUGAAAAAGUAAGGCCG against TRIM58 the value was -0.628; for UUUUCGAGGACAUUGACUG against FMN1, 0.159; for UCUUGCUCCAAACCUGCUC against KLHL34, -0.143.
The result for UUGCGGUAGACGAUGAUGC against ADAM8 reads -1.99.
The result for AAGCAUAAAAGGUUCCUGU against IRF4 reads 0.397.
For UUCUCGUGCACUGUCAAAG against SMU1, the seed-corrected z-score is -3.77.
As for UUUGCGGUCACAAUUGGGC against IGFBP5, the seed-corrected z-score was -0.759.
For AGACAUAACACUACGAGAC against GBA2 the value was 0.274; for UUCUUCAUGCGCAGUGUGG against INF2, 0.288; for AAAUCCUCCAAACAUGUGC against ZNRF2, -0.0777.
The result for UGAUCGAAAUGAUUUACAC against CD180 reads -0.034.

The values are drawn from PubChem BioAssay AID1159506 (National Center for Advancing Translational Sciences (NCATS), 2015).
